Pf Dd2 growth = qHTS Primary assay for Inhibitors of Plasmodium falciparum Dd2 growth in vitro; P. falciparum Dd2 growth, SYBR Green, 72 h; Potency, µM (highest dose often 28.9 µM), most hits filed as inhibitors; 120,000 compounds, 4.3% hits; AID 1347417, 2020; active means well fitted inhibition curve with a large enough effect; further: nearly all actives have a fitted effect of over 65% in size
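Infected erythrocytes (Dd2, 0.3% parasitemia, 2.5% hematocrit final) are added to compound in RPMI-1640/Albumax II medium, grown 72 h at 37C in low oxygen, then lysed with saponin/Triton-X containing SYBR Green and read by fluorescence.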
Large screens that a line does not name were inactive. Shown is part of a subset that was picked to be rich in hits.

C=Cc1ccc(CSc2nnc(C)n3c2cc2occc23)cc1	none
COc1ccc(C(CC(=O)NCCc2ccc(OC)c(OC)c2)c2c[nH]c3ccccc23)c(OC)c1 (configuration not stated)	Pf Dd2 growth 11µM
CCN(Cc1ccccc1)C(=O)Cn1ncc2c(=O)oc3ccc(C)cc3c21	none
CCOc1ccc(C(=O)Nc2ccc(-n3nncc3-c3ccc(OC)cc3)cc2)cc1	none
Cn1cnc(S(=O)(=O)N2CCC(C(=O)Nc3ccc(F)cc3F)CC2)c1	none
CCc1nn(CCCC(=O)NCc2ccc(OC)c(OC)c2)c(=O)c2cc3occc3n12	none
COc1ccc2nc(C[C@@H]3C[C@@H](C(C)C)[C@H](CNC(=O)C4CCCCC4)C=C3C)[nH]c2c1	Pf Dd2 growth 13µM
Cc1oc(-c2cccc(Cl)c2)nc1CSc1nncn2c1cc1occc12	none
CN1CCC(Oc2ccc(C(=O)N3CCOCC3)cn2)CC1	none
Oc1c(C(c2ccccc2)N2CCC(O)CC2)sc2nc(-c3ccco3)nn12 (configuration not stated)	none
CNC(=O)[C@@H](c1ccccc1OC)N1CCC[C@H]1C(=O)N1CC[C@@H](O)C1	none
CN(C)C(=O)c1ccc(-c2cc(NC3CCCC3)nc3[nH]ccc23)o1	Pf Dd2 growth 8.9µM
Cc1cccc(N2CCN(c3nccc(-c4ccccn4)n3)CC2)n1	none
Cc1ccc(-c2nc3c(c(SCC(=O)N4CCCCC4)n2)Cc2cc(C)ccc2O3)cc1	none
C[C@H]1[C@@H]2[C@@H](O)C([C@H](C)C(=O)NCc3ccccn3)CC[C@@]2(C)CC[C@@H]1NC(=O)Cc1ccccc1 (some centres not stated)	none
Cn1cc(C(=O)N2CCCCCCNC(=O)[C@@H]3CCC[C@@H]32)cn1	none
CCCCNC(=O)Cc1csc2nc(C)c(-c3cc(C)n(-c4cccc(Cl)c4)n3)c(=O)n12	Pf Dd2 growth 7.9µM
CCOC(=O)c1ccc(N2C(=O)c3[nH]nc(-c4ccc(OCC)cc4)c3C2c2ccc(OC)cc2OC)cc1 (configuration not stated)	Pf Dd2 growth 7.94µM
C=CCCC(CN1CCCOCC1)Oc1ccc(-c2ccccc2)nn1 (configuration not stated)	Pf Dd2 growth 14µM
COc1cccc(CC(=O)N2CCC3(CC2)OC(=O)N(Cc2ncccn2)C3(C)c2ccccc2)c1 (configuration not stated)	none
COc1cccc(Nc2ncc3c(n2)C(C)(C(=O)N2CCCC2)CC3)c1 (configuration not stated)	none
COC(=O)CCCNC(=O)[C@@H]1[C@@H](NC(=O)Nc2cccc(OC)c2)CCN1C(=O)C=C(C)C	none
CN(Cc1ccccc1C(F)(F)F)C(=O)c1ccccc1F	none
Cc1ccc(N2CCN(C(=O)Cc3c(C(=O)O)c(C)cn3C)CC2)c(C)c1	none
CCC(C)(C)C(=O)N1CC(c2nnc(-c3ccc(C)cc3)o2)C2(CCOCC2)C1 (configuration not stated)	none
CCC(=O)C(=O)NCc1cc2c(nc1OC)CN(CCc1ccccn1)C2=O	none
CCCSc1ncc(Cl)c(C(=O)Nc2ccc(CC)cc2)n1	none
COc1ccc(CCCN2C(=O)O[C@@H]3CN(C4CCOCC4)C[C@@H]32)cc1	none
COCCNC(=O)[C@@H]1C[C@H](Oc2cccnc2)CN1C(=O)c1nccc2ccccc12	none
Cc1noc(C)c1[S+](=O)([O-])N1CCC2(C1)OC(=O)Nc1ccccc12 (configuration not stated)	none
O=C(NCC1CCOCC1)c1ccccn1	none
COc1ccc(CNC(=O)c2ccc3c(c2)N(Cc2ccccc2F)C(=O)c2ccccc2S3(=O)=O)cc1	none
CCOc1ccc(CN2C(=O)c3ccccc3Sc3ccc(C(=O)NCc4ccco4)cc32)cc1	Pf Dd2 growth 5.01µM
O[C@@H]1C[C@@H](c2nnc3n2CCN(Cc2cccc4[nH]ccc24)C3)N(Cc2ccccc2)C1	none
CCn1c2ccccc2c2nnc(SCC(=O)Nc3ccccc3OC)nc21	none
O=C1NC(=NC2CCCC2)C2(CCCN([S+](=O)([O-])c3cccc(C(F)(F)F)c3)C2)N1c1cccnc1 (configuration not stated)	none
Cc1nc(-c2ccc(C)c(S(=O)(=O)N3CCC(C(=O)Nc4ccc(Cl)cc4)CC3)c2)no1	Pf Dd2 growth 11µM
COc1ccc(-c2noc(CN3CCCCC3c3cccc(F)c3)n2)c(OC)c1OC (configuration not stated)	none
Cc1ccc(NC(=O)C2Cc3ccccc3N2C(=O)c2ccccc2)cc1Cl (configuration not stated)	none
COc1ccc(-c2nc(C3CC3)nc3c2CCN(Cc2ccccc2)CC3)cc1	Pf Dd2 growth 5.01µM
O=C1COCC2(CN1Cc1cccc(OC(F)(F)F)c1)CN(C(=O)Cc1cccnc1)C2	none
O=C1NC2(CCN(Cc3ccccc3C(F)(F)F)C2)COc2ccccc21 (configuration not stated)	none
CC1CCN(S(=O)(=O)c2ccc3nc(Nc4cccc(C(F)(F)F)c4)ccc3c2)CC1	Pf Dd2 growth 4.47µM
COC(=O)C(CCSC)NC(=O)Cn1ncc2c([nH]c3ccccc32)c1=O (configuration not stated)	none
CCn1nccc1C(=O)N1CCC(Cc2nc(-c3ccccc3)n[nH]2)C1 (configuration not stated)	none
O=C1CC(c2ccccc2)N(C(=O)CNC(=O)c2n[nH]c3ccccc23)CCCCCN1 (configuration not stated)	none
Cc1noc(C)c1CC(=O)N1Cc2ccccc2OC2(CCN([S+](C)(=O)[O-])CC2)C1	none
CC(C)c1cc(C(=O)NCCc2nc(-c3cccnc3)no2)nc2ncnn12	none
COCCc1noc(-c2ccccc2OC2CN(C(=O)C(C)C)C2)n1	Pf Dd2 growth 3.2µM
O=C(NCc1nnc2ccc(-c3ccc(F)cc3)nn12)c1cc(Cl)ccc1F	none
CC1=C[C@@H](CN(C)CCc2ccccn2)[C@H](C(C)C)C[C@H]1Cc1nnc(-c2ccccc2)o1	Pf Dd2 growth 2.2µM
COc1cccc(S(=O)(=O)N2C[C@@H](C(N)=O)[C@H](C3CCN(C)CC3)C2)c1	none
CC1CCCCN1Cc1c(O)ccc2c(=O)c(-c3ccccc3)coc12 (configuration not stated)	Pf Dd2 growth 10µM
Cc1ccc(-c2noc([C@@H]3Cc4nc[nH]c4CN3Cc3ccc(N(C)C)cc3)n2)cc1	none
COc1ccc(-c2cn3nc(N4CCC(C(=O)NCc5cccc(Cl)c5)CC4)sc3n2)cc1	none
COc1ccc(-n2cc(-c3ccccc3)c3c(SC(C)C(C)=O)ncnc32)cc1 (configuration not stated)	none
COc1ccc2c(c1)CC(C(=O)Nc1ccc(Br)c(C)c1)CO2 (configuration not stated)	none
C=Cc1ccc(CSc2nc(-c3ccc(C)cc3)nc3c2Cc2c(CO)cnc(C)c2O3)cc1	Pf Dd2 growth 2.8µM
COc1ccc(NC(=O)CSc2c3c(nc4ccccc24)CCC3)cc1Cl	none
CC(C)(C)NC(=O)N1CCCN(S(=O)(=O)c2ccccc2)CCC(=O)NCC1	none
Cc1cc(C)c2c(=O)cc(C(=O)Nc3sc4c(c3C(=O)NCc3cccnc3)CCCC4)oc2c1	none
CCNC(=O)c1coc(COc2ccc3c(c2)C(c2ccc(F)cc2)N(C(=O)CC(C)C)CC3)n1 (configuration not stated)	Pf Dd2 growth 1.41µM
COc1cc(NC(=O)N[C@H]2CO[C@H]3[C@@H]2OC[C@@H]3Nc2nccc(-c3ccc(-c4ccccc4)cc3)n2)cc(OC)c1	none
Cc1nc2ncnn2c(C)c1CCC(=O)N1CCN(c2cccc(Cl)c2)CC1	none
Cc1ccc(CN(C)Cc2ccccc2C(F)(F)F)cc1	none
CCOc1ccc(CNC(=O)C2CCN(S(=O)(=O)c3c(C)noc3/C=C/c3ccc(C)cc3)CC2)cc1OC	none
Cc1oc2ccc(O)c(CN3CCN(Cc4ccccc4)CC3)c2c1C(=O)Nc1cccc(Cl)c1C	Pf Dd2 growth 0.56µM
CCc1nc2c(NS(=O)(=O)c3cccnc3)cccn2n1	none
Cc1ccc(NC(=O)N2CCN(c3nnc(C)c4c(C)n(-c5ccccc5)nc34)CC2)c(Cl)c1	none
